In PubChem BioAssay AID485317 (Broad Institute, 2010) one finds inhibition data, which are given here for 90 compounds.

About 11,000 (3.8%) of roughly 290,000 compounds were called active. For the sample, actives were picked, then their nearest neighbours and some compounds at random. Values without a mark were called inactive.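 The calls were made as follows: active = mean replicate inhibition above about 79%, with every replicate also reaching it (limit read from the data); inconclusive = only one of the two criteria met; inactive = mean below limit and not every replicate reaching it.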

For the test, the target named is FAD-linked sulfhydryl oxidase ALR (Homo sapiens) (UniProt P55789). The experiment in a line: inhibitors of human ALR sulfhydryl oxidase, primary screen, biochemical, H2O2 detection, HRP-luminol luminescence, single point (AID 485317). The conditions noted are these: purified ALR, DTT oxidation, active compounds read high, concentration not given here.
Sequence of FAD-linked sulfhydryl oxidase ALR (Homo sapiens) (P55789 whole entry, looked up): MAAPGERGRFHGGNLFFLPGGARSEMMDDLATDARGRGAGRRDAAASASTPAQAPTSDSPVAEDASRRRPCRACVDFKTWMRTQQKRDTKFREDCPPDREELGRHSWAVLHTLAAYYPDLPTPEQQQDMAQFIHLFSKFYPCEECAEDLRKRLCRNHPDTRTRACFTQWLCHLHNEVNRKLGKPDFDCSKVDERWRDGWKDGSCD
The inhibition is the change of the read-out against control, counted positive when it falls. Turning to `CCN1CCN(c2ccc(S(=O)(=O)N3CCCCC3)cc2NC(=O)c2cccc(NC(C)=O)c2)CC1`, the inhibition was -18.1%.
Turning to `CCN(C[C@H]1N[C@@](CC)(C(=O)OC)[C@H]2C(=O)N(C)C(=O)[C@@H]12)C(=O)Nc1ccc(F)cc1`, the inhibition was 0.784%.
As to `CCCN(C(=O)c1nc2nccc(C)n2n1)c1c(N)n(Cc2ccccc2)c(=O)[nH]c1=O`, the inhibition is 1.52%.
With `Cc1cccc2c(=O)n3c(nc12)CCCCC3` the figure was -3.58%.
With `CCOc1ccc(/C=N/Nc2nncc(-c3ccccc3)n2)cc1OC`, the inhibition was -1.74%.
With `COc1ccccc1NS(=O)(=O)c1ccc(C(=O)N2CCN(c3ccccc3O)CC2)cc1` the figure was 30.3%; with `Nc1c(C(=O)OCC(=O)Nc2ccc(OC(F)F)cc2)[nH]c(=O)[nH]c1=O`, 9.56%.
Under `O=S(=O)(c1cccc(-c2nnc3n2CCCCC3)c1)N1CCOCC1` stands -3.91%.
Consider `NS(=O)(=O)c1ccc(NC(=O)COC(=O)CCc2c[nH]c3ccccc23)cc1`, for which the inhibition is 23.6%.
With `CCN(C(=O)CSc1cccc[n+]1[O-])c1ccccc1` the figure was -7.12%; with `CCOc1cc(/C=C/C(=O)OCC(=O)NCCN2C(=O)CSC2=O)ccc1OCC(C)C`, 2.31%.
Under `CCN1C(=O)c2cccc3c(N)ccc1c23` stands 99.2% (active).
Take `CCc1c(O)nc(SCC(=O)Nc2ccccc2)n(C(C)CC)c1=O` (stereo not given): the inhibition was 98.8% (active).
Under `O=C(Nc1cccc(NC(=O)N2CCN(c3ccccc3)CC2)c1)N1CCN(c2ccccc2)CC1` stands -1.81%.
Under `CSC1=NCCN1C(=O)Cc1cccc2ccccc12` stands -43.6%; under `CCOc1ccccc1NC(=O)C1CCC(CNc2c(N3CCOCC3)c(=O)c2=O)CC1` (stereo not given), -8.1%.
Under `COC(=O)c1c(NC(=O)c2cccs2)sc2c1CCCC2` stands -1.37%; under `O=C1NN(c2ccccc2)C(=O)/C1=C/c1ccc(-c2cccc(C(=O)O)c2)o1`, 98.7% (active); under `CCN(C(=O)CSc1ncnc2c1cnn2-c1ccccc1)C1CCS(=O)(=O)C1` (stereo not given), 8.44%.
With `Cc1ccc(NC(=O)CCNC(=O)c2ccc([N+](=O)[O-])cc2)cc1S(=O)(=O)N1CCOCC1`, the inhibition was -6.28%.
Under `CC(C)NC(=O)Nc1cccc2c1O[C@H](CN(C)S(=O)(=O)c1cccs1)[C@@H](C)CN([C@H](C)CO)C2=O` stands 0.238%; under `CC(NS(=O)(=O)c1ccc(OCC(=O)N2CCCC2)cc1)c1ccccc1` (stereo not given), -2.54%.
For `CCCCN(C(=O)C1CCC1)c1c(N)n(Cc2ccccc2)c(=O)[nH]c1=O`, the inhibition was 7.79%.
Under `COc1ccc(C(=O)O)cc1S(=O)(=O)NCc1cccnc1` stands -5.82%; under `CN(CCc1ccccc1)C(=O)c1cccc(NC(=O)Cc2ccc([N+](=O)[O-])cc2)c1`, 1%; under `O=C(CN1C(=O)NC2(CCOc3ccccc32)C1=O)NCc1ccc(F)cc1` (stereo not given), -3.27%.
With `Cc1cc(/C=N/n2cnnc2)c(C)n1-c1cccc(C(=O)O)c1` the figure was 2.1%; with `COc1ccccc1NC(=O)CSc1nc2sc3c(c2c(=O)n1-c1ccccc1)CCN(C)C3`, 99% (active).
Under `CCC1S/C(=N/N=C/c2ccco2)NC1=O` (stereo not given) stands -6.96%; under `CC1(c2ccccc2)NC(=O)N(CC(=O)N2CC(=O)Nc3ccccc32)C1=O` (stereo not given), -7.27%.
For the compound `CCOC(=O)C1CCCN(C(=O)c2ccc(C)c(S(=O)(=O)N3CCCCC3)c2)C1` (stereo not given), the inhibition was -0.131%.
Under `CCSC1=NCCN1S(=O)(=O)c1ccc(F)cc1` stands -3.09%; under `COC(=O)c1ccc(NS(=O)(=O)c2cc3c4c(c2)C(C)C(=O)N4CCC3)cc1` (stereo not given), -2.24%.
Under `COc1ccc(Br)cc1/C=N/Nc1ccc(Cl)c(C(=O)O)c1` stands 96.9% (active).
Under `Cc1cc(NC(=O)CSc2nc3ccccc3n2CC(C)C)no1` stands -5.8%; under `Cc1nc2nc(SCC(=O)c3ccccc3)[nH]c2cc1Br`, -4.01%.
As to `Cn1sc(NC(=O)c2ccccc2)nc1=O`, the inhibition was 88.6% (active).
With `CC(=O)Nc1ccc(S(=O)(=O)Nc2nc(-c3ccc(C(C)(C)C)cc3)cs2)cc1` the figure was 14.9%; with `O=S(=O)(c1ccc(Cl)cc1)c1nc(-c2ccco2)oc1N1CCCCC1`, 5.77%; with `CCOC(=O)C1(O)CC(C)=NN1C(=O)c1cccc(Br)c1` (stereo not given), -4.22%.
With `CC1CN(C(=O)c2cc(COc3c(F)cccc3F)on2)CCN1C` (stereo not given) the figure was -3.41%.
As for `CCOc1cc(/C=N/NC(=O)c2cc(-c3ccccc3)nc3ccccc23)ccc1O`, the inhibition is 12.6%.
On to `COc1ccc(N2CCN(C(=O)COC(=O)c3cccc(S(=O)(=O)Nc4ccccc4OC)c3)CC2)cc1`, for which the inhibition was 1.72%.
Under `CN=C(Nc1cccc(S(=O)(=O)N2CCOCC2)c1)c1ccccc1` stands -1.77%; under `Cc1ccc(C)c(Cn2nnc3c(=O)[nH]c(C(=O)Nc4ccc(F)cc4)nc32)c1`, 95.6% (active); under `O=C(CN1CCCC1)N1CCN(c2ccccc2)CC1`, 23.5%.
`CCN(CC(=O)Nc1cccc(S(=O)(=O)N2CCCCC2)c1)Cc1ccccc1`: the inhibition is -23.2%.
For `Cc1cccc(N2CC(C(=O)Nc3ccccc3N3CCCC3)CC2=O)c1C` (stereo not given), the inhibition was 98.4% (active).
With `COC(OC)c1ccnc(SCc2ccccc2Cl)n1` the figure was -8.94%; with `O=C(CSc1nc2nccnc2c(=O)n1Cc1cccs1)Nc1ccccc1F`, 98.7% (active).
With `Clc1ccc2nc(CSc3ccccc3)cn2c1`, the inhibition is 98.9% (active).
As to `CCn1c(SCC(=O)Nc2nccs2)nnc1-c1ccco1`, the inhibition is -4.02%.
With `Cn1cc(Cl)c(C(=O)NNC(=S)Nc2cccc(Cl)c2)n1`, the inhibition is 89.2% (active).
For the compound `Cc1ccnc(N2CCCC(C(=O)NC3CC3)C2)n1` (stereo not given), the inhibition was 1.74%.
As for `CCOC(=O)C1CCCN(C(=O)CSc2nnc3nc(C)cc(C)n23)C1` (stereo not given), the inhibition is -0.482%.
With `Oc1c(C=Nc2cccc3nsnc23)ccc2ccccc12`, the inhibition was 25.2%.
With `COC(=O)c1[nH]c2ccccc2c1NC(=O)CN1CCCc2ccccc21` the figure was -3.93%.
On to `COCCn1c(SCC(=O)N2CCCCCC2)nc2c(c1=O)SCC2`, for which the inhibition was -0.691%.
Take `Cc1ccc(CC(=O)N(C)CC(=O)N(CC(C)C)c2c(N)n(CC(C)C)c(=O)[nH]c2=O)cc1C`: the inhibition is -5.01%.
With `CCN1C(=O)[C@@H]2[C@@H](c3ccc(-c4cccc(Cl)c4)cc3)N3CCC[C@@]3(C(=O)OC)[C@@H]2C1=O` the figure was -0.179%; with `O=C(CSc1nnc(-c2ccncc2)o1)Nc1cccc(Cl)c1`, 6.76%.
With `O=C(NNc1ccccn1)c1ccc(Cl)nc1` the figure was 91.6% (active); with `COc1ccc(C)cc1NC(=O)CCCN1C(=O)NC(C)(C)C1=O`, 0.111%.
With `O=C(CN1CCN(S(=O)(=O)c2cccc(Cl)c2)CC1)N1CCCCC1`, the inhibition is 14.4%.
With `CO[C@@H]1[C@@H](OC(N)=O)[C@@H](O)C(Oc2ccc3c(O)c(NC(=O)c4ccc(O)c(CC=C(C)C)c4)c(=O)oc3c2C)OC1(C)C` (stereo not given in full) the figure was 1.83%.
For the compound `O=C(COC(=O)c1ncc(Cl)c(Cl)c1Cl)NNC(=O)c1ccccc1`, the inhibition was 8.83%.
As for `COc1ccccc1C(=O)Nc1ccc(Nc2ccccc2)cc1`, the inhibition was -2.18%.
On to `Cc1ccc(CNC(=O)COC(=O)C2CCC2)cc1`, for which the inhibition is 2.97%.
With `O=C(c1cn(-c2ccccc2)nc1-c1cccnc1)N1CCN(S(=O)(=O)c2ccccc2F)CC1` the figure was -0.713%.
With `CSc1ncccc1C(=O)Nc1cccc(S(=O)(=O)N2CCOCC2)c1` the figure was -2.48%.
Under `O=C(NCCC1CCCCN1S(=O)(=O)c1ccc(Cl)cc1)C(=O)NCc1ccco1` (stereo not given) stands -1.02%.
In the case of `Cc1ccc(CSCC(=O)N(C)CC(=O)Nc2ccc(C)cc2)cc1`, the inhibition was -0.0315%.
With `CCOC(=O)c1sc(NC(=O)CSc2n[nH]c(CC)n2)nc1C` the figure was -1.87%; with `O=C(NCCCO)c1cc2c([nH]c3ccccc32)c(-c2ccc(F)cc2)n1`, 98% (active); with `OC(CN1C2=NCCCN2c2ccccc21)c1ccc(Br)cc1` (stereo not given), 9.53%.
`CCOC(=O)Cc1csc(SCc2cc(=O)oc3cc(O)ccc23)n1`: the inhibition was 97.7% (active).
Regarding `O=c1cc(O)nc(SCc2ccccc2Cl)[nH]1`, the inhibition was 100% (active).
With `COc1cccc(C(=O)Nc2ccc(N3CCN(C(=O)c4ccco4)CC3)cc2)c1` the figure was -0.228%.
With `COC(=O)c1cccc(NC(=O)c2cccc(N3C(=O)CCC3=O)c2)c1` the figure was -1.61%.
Under `Cc1ccc(NC(=O)C/C(N)=N/O)cc1Cl` stands -7.95%.
Take `S=c1[nH]nc(CSCc2ccc(Cl)cc2Cl)n1-c1ccccc1`: the inhibition is 1.91%.
With `Cc1ccc(NC(=O)CSc2nn3c(=O)c(C)nnc3s2)cc1Cl` the figure was 98.9% (active); with `c1ccc2c(CCN3CCNC[C@H]3Cc3cccc4ccccc34)cccc2c1`, -14.6%; with `Cc1nc2c(-c3ccc(F)cc3)c(C)nn2c(C)c1CCC(=O)N1CCN(c2ccccn2)CC1`, -13.5%.
`CCCC[C@@H]1CN=C(N)N1CCc1cc(C(F)(F)F)cc(C(F)(F)F)c1`: the inhibition is -42.9%.
With `Cc1cc(C(=O)Nc2nnc(C3CC3)s2)c(C)s1` the figure was -0.2%; with `O=C(Nc1ccccc1-c1nc2ccccc2[nH]c1=O)c1cccs1`, 1.37%; with `CCOc1ccc(N=Cc2c(O)n(-c3cccc(C)n3)c(=O)c3ccccc23)cc1`, -11.1%.
Consider `CC(OC(=O)c1ccccc1NCCO)C(=O)Nc1ccnn1C(C)C` (stereo not given), for which the inhibition is -3.31%.
With `CCc1nnc(NS(=O)(=O)c2ccc(NC(=O)c3cccc(OC(F)(F)C(F)F)c3)cc2)s1`, the inhibition was 88.3% (active).
